The text below walks through data of PubChem BioAssay AID588832 (Broad Institute, 2011).

The campaign covered roughly 8,000 compounds. Fewer than 10 were called active. Not all results are given here. A number with no mark means an inactive call. The rule behind the calls is not given here.

As a reminder, the inhibition is the relative decrease from the control value, in per cent.

The test system of this assay is hedgehog, isoform A (Drosophila melanogaster). Briefly: Drosophila hedgehog isoform A inhibitors, primary screen, biochemical, plate reader, single concentration (AID 588832).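 Note: 0% = neutral control wells and 100% = positive control wells.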 Conditions: Biochemical plate reader assay, at 30.3 µM, hits give high values.
For `Cc1ccccc1C(=O)Nc1nnc(S(=O)(=O)N2CCCCC2)s1`, the inhibition is 3.67%.

`Cc1ccc(NC(=O)C2CCCN(S(=O)(=O)c3ccc4[nH]c(=O)ccc4c3)C2)cc1C` (centres undefined): the inhibition was 0%.

Regarding `COc1ccc2c(c1OC)C(=O)N1C2SC[C@H]1C(=O)NC1CCCCC1` (some centres undefined), the inhibition was 4.89%.

As for `CC(C)(C)C(=O)NCCc1nc2ccccc2n1CC(=O)c1ccc(Cl)cc1`, the inhibition was 0%.

Regarding `COCCNC(=O)CS(=O)Cc1nc(-c2ccc(Cl)cc2)oc1C` (centres undefined), the inhibition is -2.73%.

With `O=C(Cn1ncc2c1-c1ccccc1OC2)Nc1ccc(S(=O)(=O)N2CCCCC2)cc1`, the inhibition is 6.96%.

On to `Cc1cccc(C(=O)N2CCN(Cc3ccc4c(c3)OCO4)CC2)c1`, for which the inhibition is 5.77%.

Consider `Cn1c(=O)c2c(SCc3ccccn3)nc(CC(C)(C)C)nc2n(C)c1=O`, for which the inhibition was 4.58%.

With `Cc1cc2ccccc2n1CCNC(=O)C(C)(C)C`, the inhibition is 57.3% (active).

For the compound `C=CCn1cc(C(=O)NCCCOC)c(=O)c2cc(S(=O)(=O)N3CCC(C)CC3)ccc21`, the inhibition was 25%.

Take `Cc1ccc(S(=O)(=O)NCc2ccc3[nH]c(C)cc3c2)cc1`: the inhibition is 3.57%.

As to `O=C(c1cnn(-c2ccccc2)c1-n1cccc1)N1CCN(C2CCCCC2)CC1`, the inhibition is 9.55%.

For `CC(NC(=O)c1ccc(NC2=NC3CS(=O)(=O)CC3S2)cc1)c1ccccc1` (centres undefined), the inhibition was 5.06%.

Turning to `O=C(Cc1cc(=O)[nH]c(=O)[nH]1)NCCN1CCOCC1`, the inhibition is 9.62%.

For `O=C(CSc1nc2c(c(=O)n1-c1ccccc1)SCC2)N1CCN(c2ccccc2)CC1`, the inhibition was 5.23%.

With `Cc1ccc(C)c(NC(=O)CSc2nc3ccccc3nc2N2CCOCC2)c1`, the inhibition is 9.55%.

Take `COc1ccc(S(=O)(=O)Cc2ccc(C(=O)NC3CCCC3)o2)cc1`: the inhibition was 8.33%.

Turning to `CC(=O)O[C@H]1C(=O)[C@@]2(C)C([C@H](OC(=O)c3ccccc3)[C@]3(O)C[C@H](OC(=O)[C@H](O)[C@@H](NC(=O)c4ccccc4)c4ccccc4)C(C)=C1C3(C)C)[C@]1(OC(C)=O)CO[C@@H]1C[C@H]2O` (some centres undefined), the inhibition was 5.12%.

On to `C=C1CCCC2OC(CC3=CC4/C(C)=C/CC(C)CC(/C=C(\C)C(O)C5CC(O)C(O)C(CCC(O)/C=C/C(C)=C/CCC6=NCCC(C3)C64C)O5)OC(=O)CC3OC(C(O)C1)C(O)C3O)CC(O)C2O` (centres undefined), for which the inhibition is 5.17%.

With `O=c1ccc2cc(S(=O)(=O)N3CCN(c4ccccc4F)CC3)ccc2[nH]1`, the inhibition is -3.85%.

In the case of `COC(=O)C1=C(C)n2cnnc2NC1c1ccc(Cl)cc1` (centres undefined), the inhibition was 15%.

Turning to `Cc1c(C(=O)NNc2cc(=O)n(C)c(=O)n2C)cccc1[N+](=O)[O-]`, the inhibition was 1.72%.

Consider `COc1ccc(-c2cn3c(C)c(C(=O)Nc4ccncc4)sc3n2)cc1`, for which the inhibition was 9.74%.

In the case of `CCOc1ccc(C(=O)c2cnc3ccccc3c2N2CCN(CC)CC2)cc1`, the inhibition was 20%.

With `CC1CCCN(S(=O)(=O)c2ccc3c(c2)C(C)(C)C(=O)N3C)C1` (centres undefined), the inhibition is 20%.

Turning to `O=c1cc(-c2ccc(O)cc2)oc2c(-c3c(O)cc(O)c4c(=O)cc(-c5ccc(O)cc5)oc34)c(O)cc(O)c12`, the inhibition is 3.51%.

Turning to `COc1ccc(Cc2nc(-c3ccc(Br)o3)no2)cc1OC`, the inhibition was 33.3%.

For `Cc1ccc(Cl)cc1N1CCN(C(=O)C2CCN(c3nnc(-n4cccc4)s3)CC2)CC1`, the inhibition is 15.4%.

In the case of `CC(=O)c1ccc(NC(=O)C2CCCN2S(=O)(=O)c2ccc(C)cc2)cc1` (centres undefined), the inhibition is 15.4%.

As for `Cc1ccc(-c2nc(CS(=O)CC(=O)NCCCN3CC(C)CC(C)C3)c(C)o2)cc1` (centres undefined), the inhibition was 3.85%.

Turning to `COc1c(O)c(O)c2oc(-c3ccccc3)cc(=O)c2c1OC`, the inhibition was 6.79%.

Turning to `Cc1cc2cc(CNS(=O)(=O)c3ccccc3)ccc2n1C`, the inhibition was 7.14%.

Consider `Cc1c(S(=O)(=O)Nc2cccc(Cl)c2)c(=O)n(C)c(=O)n1C`, for which the inhibition was 0.909%.

Regarding `Cc1cc(Cl)cc2sc(NC(=O)c3ccco3)nc12`, the inhibition is 3.57%.

For `Cc1csc2ncc(C(=O)NC(C)c3ccccc3)c(=O)n12` (centres undefined), the inhibition was 7.24%.

As to `NC(=O)c1c(NC(=O)c2c(F)cccc2F)sc2c1CCN(Cc1ccccc1)C2`, the inhibition is 0%.

For `CCOc1ccc(NC(=O)CSc2nc3ccccc3nc2N2CCOCC2)cc1`, the inhibition was 7.08%.

`CCCn1c(CN2CCCCC2C)nc2c1c(=O)n(C)c(=O)n2C` (centres undefined): the inhibition is 3.57%.

In the case of `O=C(COc1ccc2c(c1)oc(=O)c1ccccc12)N[C@@H](Cc1ccccc1)C(=O)O`, the inhibition is 0%.

Consider `COc1ccc(-c2nc(C(=O)NCCCN3CCOCC3)cc3c2[nH]c2ccccc23)cc1OC`, for which the inhibition was 1.72%.

With `O=C1C=CC2=C3c4cc(O)c(O)cc4CC3(O)COC2=C1O` (centres undefined), the inhibition is 70.4% (active).

Take `CC(CCc1ccccc1)NC(=O)C1CCN(C(=O)c2sccc2-n2cccc2)CC1` (centres undefined): the inhibition was 3.57%.

With `COC(=O)C(N)CCCCN` (centres undefined), the inhibition is 3.45%.

On to `C/C=C(/C)C(=O)OC1c2c(ccc3ccc(=O)oc23)OC(C)(C)C1OC(=O)/C(C)=C\C` (centres undefined), for which the inhibition is 5.23%.

For `CCOc1ccc(-n2c(SCC(=O)N3CCc4ccccc43)nnc2-c2c[nH]c3ccccc23)cc1`, the inhibition was 13.3%.

On to `CCN(Cc1ccccc1)S(=O)(=O)c1cc(C(=O)OC)n(C)c1`, for which the inhibition was 6.72%.

Turning to `O=C(Nc1ccccc1Cl)c1ccc2c(c1)N(Cc1ccc(F)cc1)C(=O)CS2=O` (centres undefined), the inhibition is 15%.

Take `CC1CCCN(C(c2ccccc2)c2sc3ncnn3c2O)C1` (centres undefined): the inhibition is 5.06%.

Regarding `COC(=O)c1ccccc1NC(=O)C1CCCN(c2nnc(-n3cccc3)s2)C1` (centres undefined), the inhibition is 0.909%.

Regarding `CC(=O)NCCn1c(C)cc2ccccc21`, the inhibition was 0%.

With `Cc1ccc(S(=O)(=O)Nc2ccccc2C(=O)Nc2sccc2C(=O)NN(C)C)cc1`, the inhibition was 7.69%.

Take `Cn1cccc1Cc1nnc(SCC(=O)Nc2ccccc2F)n1-c1ccc(F)cc1`: the inhibition is 8.33%.

`COc1cccc(C2c3[nH]c4ccccc4c3C[C@H]3C(=O)N(c4ccccc4C(=O)N4CCCC4C(=O)O)C(=O)N23)c1` (some centres undefined): the inhibition was -3.51%.

Consider `C[C@H](NC(=O)[C@H]1N2C(=O)c3ccccc3C2SC1(C)C)C(=O)N1CCC[C@H]1CO` (some centres undefined), for which the inhibition was 1.72%.

`CCCCNC(=S)NCc1ccc2[nH]c(C)cc2c1`: the inhibition was -0.909%.

As to `COc1ccc(-c2nc(CS(=O)CC(=O)NCCC3=CCCCC3)c(C)o2)cc1` (centres undefined), the inhibition was 7.69%.

Turning to `O=c1c(Cc2ccccc2O)c(O)nc2n1CCCS2`, the inhibition was 3.39%.

For the compound `O=C(CCC(=O)N1CCOc2ccccc21)Nc1ccccc1Br`, the inhibition is 6.78%.

`Cc1ccc(C)c(N2CCN(C(=O)c3ccc4c(=O)n5c(nc4c3)CCCCC5)CC2)c1`: the inhibition was -12.9%.

Regarding `CCCNC(=O)C1=C(C)C(=O)OC12CCC(C)CC2` (centres undefined), the inhibition is 9.55%.

Turning to `O=C(CCC(=O)N1CCOc2ccccc21)N1CCOCC1`, the inhibition was 9.62%.

In the case of `CC(=O)Nc1cccc(NS(=O)(=O)c2cn(C)c(=O)n(C)c2=O)c1`, the inhibition was 3.85%.

For `Cc1cccc(N2CCN(C(=O)CCC(=O)N3CC(C)Oc4ccc(C)cc43)CC2C)c1` (centres undefined), the inhibition is 5.06%.

Take `CCOC(=O)c1c(C)c(-c2ccccc2)n(CC(=O)N2CCCC2)c1C`: the inhibition was 0.909%.

For the compound `Cc1[nH]c2ccccc2c1SCC(=O)N1CCCc2ccccc21`, the inhibition is 1.79%.

As for `O=C(NCCN1CCCC1)c1ccc2c(c1)N(Cc1ccc(F)cc1)C(=O)c1ccccc1S2=O` (centres undefined), the inhibition is 0.909%.

For the compound `Cc1ccc(C(=O)NCCSc2c(C)[nH]c3ccccc23)cc1[N+](=O)[O-]`, the inhibition is 3.51%.

For `Cc1cc2ccccc2n1CCNC(=O)C(C)C`, the inhibition was 5.17%.

Consider `COc1c2c(c(C)c3c1C(=O)OC3)O[C@@]1(C)CC[C@@]3(O)C(C)(C)OC(=O)CC[C@]3(C)[C@H]1C2`, for which the inhibition was -1.82%.
